# Test results published in PubChem BioAssay AID743398 (Broad Institute, 2014).
# Hit rate of the full screen: of about 300,000 compounds, about 3,600 (1.2%) were called active. Rule as the data show it: active = activation above about 30% (passing the limit was not always enough); inconclusive = no clear call, values can overlap the other calls. The list comes from a sample in which actives are over-represented; it also holds similar structures and randomly drawn compounds.
# Experiment: Wnt/beta-catenin pathway activators, primary screen, cell-based, plate reader, single point (AID 743398);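 also: 0% = neutral control wells and 100% = positive control wells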
# Conditions: Wnt/beta-catenin reporter cell assay, activator, at 9.35 µM, stronger effect = higher value
row,Structure (SMILES),activation
1,CCOC(=O)C1=CC[C@@H](c2ccncc2)N(S(=O)(=O)c2ccc(C)cc2)C1,-0.651% (inactive)
2,CSCCC(C(=O)NC(C)(C)C)n1c(-c2ccccc2)nc2ccccc21 (stereo not drawn),2.95% (inactive)
3,Nc1ncnc2c1ncn2[C@@H]1O[C@H](C(=O)N[C@@H](CCc2ccccc2)C(=O)NCC(=O)N2CCOCC2)[C@@H](O)[C@H]1O,-8.65% (inactive)
4,CCOC(=O)c1cccc(NC(=O)CCOc2ccccc2)c1,-0.119% (inactive)
5,CCCCn1nnnc1C(c1ccccc1)N1CCN(c2ccccc2OC)CC1 (stereo not drawn),1.03% (inactive)
6,Cc1ccc(NC(=O)c2sccc2C)cc1[N+](=O)[O-],44.6% (active)
7,COc1cc(/C=C2/C(=O)ON=C2C)ccc1OCc1ccccc1F,48.1% (active)
8,CCOC(=O)c1cc(-c2sc(NC(=O)c3ccccc3)nc2C)n(-c2ccc(Br)cc2)n1,-1.56% (inactive)
9,COc1ccc(C2=Nc3ccccc3NC(=O)C2N(C(=O)c2cc3ccccc3[nH]2)c2ccccc2)cc1 (stereo not drawn),23.9% (inactive)
10,COc1ccc2nc(-c3ccccn3)ccc2c1,1.79% (inactive)
11,CC(C)C[C@H](NC(=O)CC1CCCC1)C(=O)N1CCC[C@H]1C(=O)NCc1ccccc1,3.46% (inactive)
12,O=C(N/N=C/c1cccc([N+](=O)[O-])c1)c1ccncc1,-0.352% (inactive)
13,O=c1oc2ccccc2cc1-c1csc(Nc2ccc(O)cc2)n1,48% (active)
14,COc1ccc(C2=NN(C(=O)c3ccccc3C(=O)O)C(c3ccccc3O)C2)cc1 (stereo not drawn),42.7% (active)
15,Cc1nn(-c2ccc([N+](=O)[O-])cc2)c(N)c1-c1ccccc1,37.5% (active)
16,Cc1ccc(-c2cn(S(=O)(=O)c3cccc([N+](=O)[O-])c3)nc2N)cc1,-0.55% (inactive)
17,CN(c1ccccc1)S(=O)(=O)c1ccc(Cl)c(C(=O)NCCc2c[nH]c3ccccc23)c1,-0.321% (inactive)
18,COc1cccc(NC(=O)Nc2ccc(F)cc2)c1,4.29% (inactive)
19,COc1ccc(C2=CN(Cc3ccccc3)C(c3ccc(OC)cc3)CC2=O)cc1 (stereo not drawn),-3.3% (inactive)
20,CN(C)C(=O)N1CCN(C(=O)[C@@H](Cc2ccccc2)NC(=O)[C@H]2O[C@@H](n3ccc(N)nc3=O)[C@H](O)[C@@H]2O)CC1,-0.987% (inactive)
21,O=C(CC(CC(=O)c1ccccc1)c1ccco1)c1ccccc1,0.593% (inactive)
22,Cc1cccc(C)c1NC(=O)CNC(=O)c1ccc2c(c1)OCCO2,13.2% (inactive)
23,CC[C@H](NC(=O)[C@H](Cc1ccccc1)NC(=O)[C@H]1O[C@@H](n2cnc3c(=O)[nH]c(N)nc32)[C@H](O)[C@@H]1O)c1ccccc1,-0.864% (inactive)
24,O=C(/C=C/c1ccc([N+](=O)[O-])o1)NNC(=O)c1ccc(F)cc1,37.2% (active)

row,Structure (SMILES),activation
1,Nc1[nH]c(C(=O)c2ccc(Br)cc2)c(-c2ccc3c(c2)OCO3)c1C(=O)NCCc1c[nH]c2ccccc12,0.212% (inactive)
2,O=C(Cc1nc2ccccc2[nH]c1=O)c1ccc(Cl)cc1,52.5% (active)
3,CC(C)NC(=O)N1Cc2cc(C(=O)NCC(F)(F)F)nc(-c3cccc(-c4cc5ccccc5o4)c3)c2[C@@H]1CCO,-2.74% (inactive)
4,O=C1Nc2ccccc2NC(c2ccc3c(c2)OCO3)=C1N(Cc1ccc(F)cc1)C(=O)c1ccco1,-2.97% (inactive)
5,O=C1/C(=C/c2cccs2)CCC1C1CCCC1 (stereo not drawn),39.6% (active)
6,CC(C)c1cc(C(=O)NC2CCCCCC2)c2ccccc2n1,-2.8% (inactive)
7,O=C(NCCC1=CCCCC1)c1ccc(Cl)c([N+](=O)[O-])c1,12.3% (inactive)
8,Cc1ccc(Cl)cc1NC(=O)c1ccccn1,-3.27% (inactive)
9,COC(=O)[C@]12C[C@H](CC(=O)N3CCN(C(=O)C4CC4)CC3)C(=O)N(Cc3ccc4c(c3)OCO4)C1=C[C@H](C(C)(C)C)O[C@@H]2C,-4.23% (inactive)
10,CC(=O)Oc1ccc(Cn2c(C)c(C(=O)NCc3ccc(C#N)cc3)sc2=O)cc1,-1.94% (inactive)
11,N#Cc1ccccc1NC(=O)c1ccc2c(c1)OCO2,3.38% (inactive)
12,CCOC(=O)[C@]12CCCC=C1N(Cc1cccc3ccccc13)C(=O)[C@H](CC(=O)NCC13CC4CC(CC(C4)C1)C3)C2,-3.35% (inactive)
13,CC(C)CC1C(=O)N(Cc2cn(CC3CCCCC3)nn2)CCS(=O)(=O)N1Cc1ccc(-c2ccc(Cl)cc2)cc1 (stereo not drawn),-6.32% (inactive)
14,Fc1cccc(Cc2c(-c3cccc(Cl)c3)nc3ccc(Br)cn23)c1,16.8% (inactive)
15,COc1ccc(Cn2c(-c3ccc(Cl)cc3)c[n+]3ccccc23)cc1,68.9% (active)
16,O=C(CN1CCN(c2ccc(Cl)cc2)CC1)c1ccccc1,0.814% (inactive)
17,CC1(C)OC(=O)C2=C(CC(CCc3ccccc3)OC2c2ccc(Cl)cc2)O1 (stereo not drawn),-2.32% (inactive)
18,CCOC(=O)[C@]12CCC=C1N(Cc1cccc3ccccc13)C(=O)[C@H](CC(=O)NCc1cccc(C(F)(F)F)c1)C2,-1.93% (inactive)
19,CCC(c1nnnn1-c1ccc2c(c1)OCCO2)N1CCN(c2ccc(C(F)(F)F)cn2)CC1 (stereo not drawn),0.0485% (inactive)
20,CN(Cc1ccccc1)C(=O)CSc1nc2ccccc2[nH]1,12.8% (inactive)
21,O=C(COC(=O)c1ccccc1)c1ccc2c(c1)OCCO2,-3.49% (inactive)
22,COc1ccc(-c2nnc(-c3ccc4ccccc4c3)o2)cc1,3.21% (inactive)
23,CCc1nc2c(OCCOc3ccccc3)cccn2c1N(C=O)Cc1ccc(OC)cc1,-2.79% (inactive)
24,CCc1nc(SCC(=O)NNC(=O)c2ccc(C)cc2)c2ccccc2n1,-1.15% (inactive)

row,Structure (SMILES),activation
1,C=CCSc1nc2ccccc2[nH]1,0.251% (inactive)
2,COc1cccc(-c2cc(NC(C)=O)c3ncc(-c4cccc(C(C)=O)c4)n3c2)c1,-1.27% (inactive)
3,CCCCCn1nnnc1-c1nc2cc3ccccc3cc2[nH]c1=O,-1.88% (inactive)
4,COc1ccc(C2/C(=C(/O)c3ccccc3)C(=O)C(=O)N2C)c(OC)c1 (stereo not drawn),0.335% (inactive)
5,CC1CCN(C(=O)c2ncn3c2C(=O)N[C@@H](C)C3)CC1,-1.28% (inactive)
6,Cc1ccccc1C(=O)N[C@H](C(=O)N1CCC[C@H]1C(=O)NCc1ccccc1)C(C)C,-3.2% (inactive)
7,CN1CCN(c2ccc3c(c2)OC[C@H](Cc2ccccc2)NS3(=O)=O)CC1,-3.42% (inactive)
8,Fc1ccccc1-c1cc2cc3c(cc2cn1)OCO3,40.7% (active)
9,COc1ccc(OC)c(C(O)c2nc3ccccc3n2C)c1 (stereo not drawn),-0.171% (inactive)
10,Cc1ccc2nc(-c3ccc(CN4CCC(n5cc(-c6ccccc6)[nH]c5=O)CC4)cc3)c(-c3ccccc3)nc2c1,-0.633% (inactive)
11,O=C(Nc1nc2ccc([N+](=O)[O-])cc2s1)c1ccncc1,34.4% (active)
12,Cc1[nH]n(C)c(=O)c1C(=O)c1c(-c2c(Cl)cccc2Cl)noc1C,4.17% (inactive)
13,CC(=O)Nc1ccc(C(=O)/C=C/c2ccc[nH]2)cc1,42.8% (active)
14,Cc1ccc(N)cc1CN1CCN(c2ncc(Cc3ccccc3)cn2)CC1,-1.28% (inactive)
15,COc1ccc(C2=NN(C(=O)c3cccnc3)C(c3ccccc3)C2)cc1 (stereo not drawn),1.72% (inactive)
16,COc1cc(/C=N\Nc2nc(-c3cccs3)c(NC(C)=O)s2)ccc1O,7.87% (inactive)
17,O=C(/C(=C/c1cccc(Cl)c1)c1nc2ccccc2[nH]1)c1ccccc1,27.7% (inactive)
18,Cc1ccc(OCC(=O)Nn2cnc3ccccc32)cc1,-2.76% (inactive)
19,OC[C@@H]1CN(Cc2ccc(F)cc2)C[C@H](n2cnc3c(NC4CCCC4)ncnc32)O1,-2.91% (inactive)
20,CCc1ccccc1NC(=O)CN1CCN(C(=O)c2cc(C3CC3)nn2-c2ccccc2)CC1,-4.73% (inactive)
21,Cc1cccnc1CC(C)NC(=O)c1cc(COc2cncc(Cl)c2)on1 (stereo not drawn),7.75% (inactive)
22,COC(=O)[C@]12C[C@H](CC(=O)NCc3ccccc3)C(=O)N(CCC3=CCCCC3)C1=C[C@H](C(C)(C)C)O[C@@H]2C,-7.29% (inactive)
23,C=CC1=CCN(S(=O)(=O)C(C)(C)C)[C@@H]1CCO,-5.37% (inactive)
24,Cc1cc2cc3n(c2nn1)N=C(Cl)CC3,-1.61% (inactive)

row,Structure (SMILES),activation
1,CCCn1c(N)c(C(=O)CSc2nnc(-c3cccnc3)n2-c2ccc(C)cc2C)c(=O)[nH]c1=O,-2.6% (inactive)
2,CCCc1cc(=O)n2[nH]c(C)c(-c3ccc(Cl)cc3)c2n1,-2.59% (inactive)
3,O=C(NCCCn1ccnc1)c1cc(-c2ccccc2)on1,113% (active)
4,O=C(NCC(=O)N(CC1CCCO1)C(C(=O)NC1CCCCC1)c1ccccc1)c1ccco1 (stereo not drawn),-4.62% (inactive)
5,COc1ccccc1N=Cc1c(O)c2ccccc2oc1=O,59% (active)
6,O=C(Cc1nn[nH]n1)NCCC1=CCCCC1,1.57% (inactive)
7,O=C(N/N=C/c1ccc(O)cc1)/C(=C/c1ccc([N+](=O)[O-])cc1)NC(=O)c1ccccc1,0.356% (inactive)
8,Cc1nc2ccc(NC(=O)C3CCCCC3)cc2s1,15.2% (inactive)
9,CC(C)Cc1cc(C(=O)NCCc2ccccc2)no1,28.6% (inactive)
10,Cn1c(-c2ccc(F)cc2)cc2onc(-c3ccccc3Cl)c2c1=O,53.3% (active)
11,C[C@@H]1Cn2cnc(C(=O)Nc3ccc(CNC(=O)OC(C)(C)C)cc3)c2C(=O)N1,-0.752% (inactive)
12,COC(=O)[C@H](CC(C)C)NC(=O)N1CCCCC1C (stereo partly drawn),39.6% (active)
13,O=C(c1ccc(N2CCCC2=O)cc1)N1CCN(c2ccc(C(F)(F)F)cc2[N+](=O)[O-])CC1,-1.11% (inactive)
14,CC1(C(=O)Nc2cccc3cccnc23)CCN1C(=O)CCC1CCCC1 (stereo not drawn),-4.88% (inactive)
15,Nc1nc2c(ncn2[C@@H]2O[C@H](C(=O)N[C@@H](Cc3ccccc3)C(=O)NCc3ccccc3)[C@@H](O)[C@H]2O)c(=O)[nH]1,1.27% (inactive)
16,COc1cccc(-c2nc3cc(C)ccc3o2)c1,40.6% (active)
17,O=C(Nc1ccc2c(c1)OCCO2)C1CCCN(c2ncccn2)C1 (stereo not drawn),45.5% (active)
18,O=C(Nc1ccccc1)c1ccc2c(c1)OCCCO2,19.2% (inactive)
19,CCCC(=O)N1c2ccc(-c3csc(N)n3)cc2CC1C (stereo not drawn),56.5% (active)
20,O=Cc1ccc(Oc2cccc(C(F)(F)F)c2)nc1,0.99% (inactive)
21,O=C1/C(=C/c2cccs2)CCc2ccccc21,24.6% (inactive)
